Only some compounds are listed: those with a hit (about 4.1% of all), similar ones and a draw of the others.
DAX1 inh-1 = inhibits human nuclear receptor DAX1; P51843; HEK293 Gal4-DAX1 luciferase reporter, luminescence; inhibition, % at 6.75 µM; 340,000 compounds, 0.99% hits; AID 504766;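 active means inhibition above the mean over all tested compounds plus 3 SD, cut at about 4.2% in these data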;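 further: 0% = DAX1-transfected cells with DMSO and 100% = empty-vector control cells with DMSO; inhibition shows as a rise in luminescence from relieved DAX1 repression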
Target sequence (P51843 207-470 limits assumed): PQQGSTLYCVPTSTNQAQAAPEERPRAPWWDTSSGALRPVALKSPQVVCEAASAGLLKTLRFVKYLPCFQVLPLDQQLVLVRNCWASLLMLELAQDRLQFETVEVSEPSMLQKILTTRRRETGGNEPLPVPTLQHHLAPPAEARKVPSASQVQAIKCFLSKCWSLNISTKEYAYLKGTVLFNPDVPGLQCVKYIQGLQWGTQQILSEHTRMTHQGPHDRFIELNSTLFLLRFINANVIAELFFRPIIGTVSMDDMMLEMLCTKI
DAX1 inh-2 = DAX1 (NR0B1) inhibition, primary screen; HEK293T StAR-luciferase reporter, SF-1/DAX-1 repression relief; inhibition, % at 6.8 µM; 370,000 compounds, 1.1% hits; AID 652010;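 active means inhibition above the mean over all tested compounds plus 3 SD, cut at about 3.6% in these data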;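 further: 0% = DAX-1 cells with DMSO and 100% = cells lacking DAX-1 with DMSO; higher inhibition means more luminescence from relief of DAX-1 repression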
hgDAF12 agonist = agonists of H. glycines DAF-12 nuclear receptor; activation, % at 6.8 µM; AID 687014; HEK293 GAL4-hgDAF12 UAS-luciferase reporter, agonist luminescence; normalized to butyrate control; 370,000 compounds, 1.8% hits;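 active means activation above a cutoff set at the mean of all screened compounds plus 3 SD, cut at about 10% in these data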;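 further: 0% = DMSO wells and 100% = sodium butyrate wells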
ssDAF-12 act = S. stercoralis DAF-12 activation, primary screen; HEK293 ssDAF-12/GRIP1 lit1-tk-luc reporter, luminescence; % of 3 µM dafachronic acid response; activation, % at 6.8 µM; 370,000 compounds, 1% hits;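 active means activation above the mean over all tested compounds plus 3 SD, cut at about 0.9% in these data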;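 further: 0% = DMSO-only wells and 100% = 3 µM delta7-dafachronic acid wells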
hcDAF-12 act = H. contortus DAF-12 activation, primary screen | HEK293 hcDAF-12 lit1-tk-luc reporter, luminescence; 0% DMSO, 100% Δ7-dafachronic acid | activation, % at 6.8 µM | 370,000 compounds, 1.4% hits;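 active means activation above the mean of all tested compounds plus 3 SD, cut at about 5.5% in these data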;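 further: 100% = response to 3 µM Δ7-dafachronic acid high control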
* hit, by the source's call; · = no result shown.

SMILES	DAX1 inh-1	DAX1 inh-2	hgDAF12 agonist	ssDAF-12 act	hcDAF-12 act
CCOc1ccc(CN2CCN(Cc3cc4ccccc4[nH]3)CC2CCO)cc1 (centres undefined)	-1.6	-0.4	1.2	2.0*	5.2
Cc1ccc2cc3cc(C(=O)NC4CC4)oc3nc2c1	0.1	2.6	4.0	-0.9	-0.7
CC(C)C[C@H]1COc2cccc(F)c2S(=O)(=O)N1Cc1cn(Cc2ccco2)nn1	·	0.4	4.5	-0.9	1.5
Cn1cc([C@]2(O)C(=O)Nc3ccc(Br)cc32)c2ccccc21	·	0.2	0.9	0.9*	0.9
CC(=O)C1=C(O)C(=O)OC1c1ccc(Cl)cc1 (centres undefined)	4.4*	-0.2	1.1	-0.5	-0.5
O=C(CCc1nc(-c2cccs2)no1)Nc1cnc2ccccc2c1	-0.8	0.2	-2.3	1.7*	0.7
CCOC(=O)c1sc(Nc2nc(C)cc(OC)n2)nc1C	4.5*	-0.1	-0.8	-1.3	4.8
O=C(Nc1ccc(F)cc1)c1nc[nH]c1C(=O)O	4.3*	0.9	1.6	-0.7	-0.4
COc1cc(C(=O)NC(C)Cc2ccccn2)ccc1OC1CCN(C(C)=O)CC1 (centres undefined)	-0.1	-0.3	-0.4	-1.2	-0.6
Cc1nc(CNS(=O)(=O)c2ccc3c(c2)CCCC3)cs1	-2.0	-1.6	-3.3	-1.6	5.9*
CN(C)/C=N/c1ncn(-c2ncc(C(F)(F)F)cc2Cl)n1	4.4*	1.5	7.8	-0.5	4.3
CCS(=O)(=O)N1CCN(C2CCC(C)CC2)CC1 (centres undefined)	-0.4	0.7	2.5	1.1*	-1.5
Cc1[nH]c2ccccc2c1CC(=O)Nc1ccc(Nc2ccncc2)cc1	·	-1.6	3.0	2.1*	4.7
CC(C)NC(=O)N(C)C[C@@H]1Oc2c(NC(=O)Nc3ccccc3)cccc2C(=O)N([C@H](C)CO)C[C@H]1C	-1.2	0.3	-1.8	-1.0	-2.3
CCc1nc2ccc(C(=O)N(C)Cc3ccco3)cn2c1N(C)Cc1ccc(OC)cc1	·	-1.1	-1.3	-2.1	-2.0
Cc1cccc(C2=NN(c3ccccc3)[C@@H](C(=O)N3CCOC3=O)[C@@H]2C)c1	0.0	3.7*	1.9	-0.8	2.1
CC(C)c1ccc(NC(=O)C2CC3CCC2C3)cc1 (centres undefined)	6.0*	1.4	9.4	-0.6	-0.1
O=C(Nc1ccc(F)cc1F)Nc1ccc(F)cc1F	-1.9	-0.1	-3.3	-1.7	-2.2
COC(=O)NCN1C(=O)C2C3C=CC(C3)C2C1=O (centres undefined)	-0.9	0.4	1.5	-1.2	-0.6
O=C(NCc1ccc(F)cc1)OC1CC2CC1[C@H]1CCCCN1C2=O (some centres undefined)	·	1.0	-3.4	-1.3	-2.1
CCOC(=O)c1sc(=NC(=O)c2cccc(Br)c2)n(C)c1C	1.3	0.0	5.2	-0.6	1.4
COc1ccc(/C=N/NC(=O)c2cccc(Br)c2)cc1CN1CCOCC1	1.1	0.1	0.7	-1.3	-1.6
COc1ccc(C(=O)NCCc2c[nH]c3ccccc23)cc1	3.3	0.5	10.2	-0.2	0.3
CC(=O)Nc1ccc2nc3ccccc3nc2c1	0.6	0.7	5.4	0.0	3.9
Cc1occc1-c1nnc(SCC(=O)Nc2ccc3ncccc3c2)n1-c1ccccc1	·	-0.6	3.2	-0.2	-0.7
SMILES	DAX1 inh-1	DAX1 inh-2	hgDAF12 agonist	ssDAF-12 act	hcDAF-12 act
O=c1c2ccccc2nc2n1CCC2	1.7	0.3	1.5	-1.8	-0.4
COc1cccc(C(=O)Nc2cccc(NC(=O)c3ccccc3Cl)c2)c1	0.4	-0.8	-3.2	-1.0	-0.8
Cc1ccc(Cc2c(-c3ccc(C)cc3)nc3ccc(Br)cn23)cc1	3.1	2.6	8.6	-0.1	4.6
Cn1nccc1-c1ccc(C(=O)NCc2ccco2)c2occc12	·	2.6	13.0*	-0.2	0.8
CSc1nc2ccc(NC(=O)c3ccc(Cl)s3)cc2s1	1.4	4.1*	1.7	-1.2	-0.3
O=C1OCCN1C(=O)[C@H]1[C@H](c2ccc(Cl)cc2)C(c2ccc(F)cc2)=NN1c1ccccc1	-0.5	3.8*	2.6	-1.2	0.9
CCOC(=O)[C@]12CCCC=C1N(Cc1ccccc1)C(=O)[C@H](CC(=O)NCCCOC)C2	·	2.5	-0.4	-0.9	-1.1
C[C@H]1NS(=O)(=O)c2cccc(Cl)c2O[C@@H]1c1ccccc1	·	-0.9	0.9	-1.2	1.7
COC(=O)c1ccc(NC(=O)C2CC3CCC2C3)cc1 (centres undefined)	1.5	0.9	7.1	-0.5	-0.4
N#CN=CN1CC=C(c2ccc(Cl)cc2)CC1	0.1	-0.5	2.4	-1.1	-1.5
COC(=O)[C@]12C[C@H](CC(=O)NCCc3ccccc3OC)C(=O)N(Cc3ccccc3)C1=C[C@H](COCc1ccccc1)O[C@@H]2C	·	-1.8	3.0	-0.9	-1.1
O=C(N/N=C/c1c[nH]c2ccccc12)c1ccccc1Cl	0.9	0.3	5.1	0.4	4.5
COc1cccc2c1OC1(CCN(C(C)C)CC1)N1N=C(c3cccnc3)CC21 (centres undefined)	6.8*	0.1	8.1	-0.6	0.5
COC(=O)C1=C(NC(=O)c2ccc(C)c(C)c2)CCS1	-0.3	0.1	3.8	0.3	6.1*
C/[N+]([O-])=C/c1c(OCc2ccc(Cl)cc2Cl)ccc2ccccc12	-0.3	0.4	4.6	0.2	6.0*
CC1NC(=O)c2cc3ccccc3cc2-n2c1nc1ccc(F)cc1c2=O (centres undefined)	0.8	0.2	2.5	-0.1	6.2*
O=C(O)c1ccccc1-c1nnc2c(Cl)cc(C(F)(F)F)cn12	-1.0	0.0	-0.3	-1.8	0.7
Cc1cccc(N2CCN(C(=O)CN3C(=O)C4CC=CCC4C3=O)CC2)c1C (centres undefined)	1.2	1.5	10.6*	0.4	1.6
Cc1noc(C(=O)Nc2ccc(C#N)cc2)c1Cl	-0.9	0.0	4.8	-1.1	-1.9
Oc1c(/C=N/c2ncn[nH]2)ccc2ccccc12	0.1	-0.3	-0.5	1.2*	1.9
Cn1c(-c2ccccc2)cc2onc(-c3ccccc3)c2c1=O	1.9	2.9	4.1	0.1	5.6*
COc1ccc(N=Cc2c(O)ccc3ccccc23)cc1	1.3	-0.2	-0.2	-0.3	-0.9
Clc1ccc2oc(-c3ccccc3)cc(=NCCCN3CCOCC3)c2c1	1.7	2.2	15.8*	0.1	3.9
